The panel holds about 79,000 compounds, 15% with a hit somewhere; the sample as a whole holds those more often. Unmarked numbers belong to inactive results. The source made the active and inactive calls. Rule as the data show it: active = growth inhibition above about 70%; inactive = the rest. Where a SMILES comes first, the peptide text is derived from it. [ ]: non-standard residue; d: D form. The star is where a group is joined. Phe(4-NO2) = N[CH](Cc1ccc([N+](=O)[O-])cc1)C(=O)O; Boc = CC(C)(C)OC(=O)*

Assay [1] can be described thus: NCI Yeast Anticancer Drug Screen. Data for the rad50 strain (AID 155).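 Also: 0% = growth of vehicle-only cultures of the same strain.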 Conditions: S. cerevisiae rad50 strain growth inhibition; at 50.0 µM; active compounds read high. The gist of the method:
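Inhibition values express reduced yeast growth in compound-treated cultures relative to vehicle-treated controls.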

Assay [2] is described as follows: NCI Yeast Anticancer Drug Screen. Data for the mec2-1 strain (AID 157). Conditions: S. cerevisiae mec2-1 strain, at 50.0 µM, active compounds read high. The gist of the method:
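Compounds were applied to mec2-1 yeast cells. Their growth was then compared with that of vehicle-treated cultures to give growth inhibition.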

Assay [3] is described as follows: NCI Yeast Anticancer Drug Screen. Data for the sgs1 mgt1 strain (AID 161).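 Also: 0% = growth of cultures given vehicle only.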 Conditions: S. cerevisiae sgs1 mgt1 strain, at 50.0 µM, active compounds read high. The gist of the method:
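Growth of a repair-deficient yeast mutant was monitored after compound treatment and expressed as inhibition relative to vehicle-treated cultures.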

The nature of assay [4]: NCI Yeast Anticancer Drug Screen. Data for the cln2 rad14 strain (AID 165).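 Also: 0% = growth equal to vehicle treated cultures.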 Conditions: S. cerevisiae cln2 rad14 strain, at 50.0 µM, active compounds read high. The essentials:
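Strain: cln2 rad14 yeast, altered in cell cycle control and DNA damage repair. Read-out: growth inhibition vs vehicle.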

Assay [5] can be described thus: NCI Yeast Anticancer Drug Screen. Data for the bub3 strain (AID 167). Conditions: S. cerevisiae bub3 mutant strain, at 50.0 µM, active compounds read high. The essentials: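 Steps: expose the mutant yeast strain to compound; grow alongside vehicle-treated cultures; measure growth; express inhibition against the vehicle cultures.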
Assay [6] in a line: NCI Yeast Anticancer Drug Screen. Data for the mlh1 rad18 strain (AID 175). The settings on record: S. cerevisiae mlh1 rad18 strain growth inhibition; at 50.0 µM; active compounds read high. The essentials: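 A repair-deficient yeast strain is exposed to test compound, and growth is scored relative to vehicle-treated controls.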

As for `CC(C)CCCC(C)[C@H]1CC[C@H]2[C@@H]3CC[C@H]4C[C@@H](CCC=C(c5cc(Cl)c(O)c(C(=O)OC(C)C)c5)c5cc(Cl)c(O)c(C(=O)OC(C)C)c5)CC[C@]4(C)[C@H]3CC[C@]12C` (stereo not given in full), the growth inhibition in assay [1] was 17.7%; in assay [2] it was 9.05%; in assay [3] it was 23.1%; in assay [4] it was 18.7%; in assay [5], 11.5%; in assay [6] it was -32.5%.
With `Cc1cccc(C(=O)O)n1.[Cu+2]`, the growth inhibition was -20.6% in assay [1]; 7.6% in assay [2]; -19.4% in assay [3]; -69.9% in assay [4]; -27.6% in assay [5]; -11.6% in assay [6].
As for `O=c1c(SCc2ccc(Cl)cc2)c(N2CCCCC2)cnn1-c1ccccc1`, the growth inhibition in assay [1] is 20.5%; in assay [2], 19.4%; in assay [3], 10.8%; in assay [4] it was 34%; in assay [5], 9.3%; in assay [6], 15.1%.
For the molecule `O=C(N/N=C/c1cc(Br)cc(Br)c1O)c1ccccc1`, the growth inhibition was 3.85% in assay [1]; -1.4% in assay [2]; 11.3% in assay [3]; 3.85% in assay [4]; -2.05% in assay [5]; 28.4% in assay [6].
`Cc1nc2ccccc2c(=O)n1NC(=O)c1ccc([N+](=O)[O-])cc1`: the growth inhibition in assay [1] is -43.4%; in assay [2] it was -26.4%; in assay [3] it was -13.5%; in assay [4], -21.4%; in assay [5] it was -10.8%; in assay [6], -19.1%.
Consider `NCc1ccc(S(=O)(=O)Nc2cc(Br)cc(Br)c2)cc1`, for which the growth inhibition in assay [1] was 16.4%; in assay [2], 14.8%; in assay [3] it was 30.2%; in assay [4] it was 35.1%; in assay [5], 12%; in assay [6], 30.4%.
Regarding `O=Cc1ccc(C(=O)O)cc1`, the growth inhibition is -1.35% in assay [1]; -14.6% in assay [2]; 0.25% in assay [3]; -13.2% in assay [4]; -12.8% in assay [5]; -9.6% in assay [6].
As to `O=C(COC(=O)c1ccccc1Br)c1ccc(-c2ccccc2)cc1`, the growth inhibition is 33.6% in assay [1]; 20.8% in assay [2]; 31.6% in assay [3]; 31.4% in assay [4]; 0.7% in assay [5]; 23.2% in assay [6].
Regarding `OCC1OC(n2nc(-c3ccccc3)nc2-c2cnccn2)C(O)C(O)C1O` (stereo not given), the growth inhibition in assay [1] was -37.4%; in assay [2], -35.8%; in assay [3], -31.4%; in assay [4], 3.65%; in assay [5], -46.1%; in assay [6] it was -43.5%.
In the case of `O=C(N/N=C/c1ccccn1)c1ccccc1`, the growth inhibition is -1.2% in assay [1]; 23.6% in assay [2]; 10.7% in assay [3]; 19.1% in assay [4]; 13.3% in assay [5]; 3.55% in assay [6].
`C/C(=N\NC(=S)N(C)C)c1nc2ncccc2[nH]1`: the growth inhibition was -44.1% in assay [1]; -24.1% in assay [2]; -64.8% in assay [3]; -1.5% in assay [4]; 18.7% in assay [5]; -19.1% in assay [6].
As for `O=C1OC(/C=C/c2ccccc2)=NC/1=C\c1ccc(Cl)cc1`, the growth inhibition in assay [1] was 23.4%; in assay [2] it was 14.1%; in assay [3], 23.6%; in assay [4], 13.7%; in assay [5] it was 7.15%; in assay [6], 10.2%.
In the case of `CN1C(=O)N/C(=C\c2ccc(S(=O)(=O)N/N=C/c3ccccc3)cc2)C1=O`, the growth inhibition was 16.4% in assay [1]; 44.9% in assay [2]; 20.1% in assay [3]; -2.55% in assay [4]; 2.75% in assay [5]; 39.9% in assay [6].
Regarding `CN(C)S(=O)(=O)C(CO)c1ccccc1` (stereo not given), the growth inhibition is 5.75% in assay [1]; 12.9% in assay [2]; 6.8% in assay [3]; 3.15% in assay [4]; -5.4% in assay [5]; 10.5% in assay [6].
As to `O=C(NCCCN(CCCCN(CCCNC(=O)C(F)(F)F)Cc1ccc2ccccc2c1)Cc1ccc2ccccc2c1)C(F)(F)F`, the growth inhibition in assay [1] was 83.4% (active); in assay [2], 87.3% (active); in assay [3], 88.5% (active); in assay [4] it was 88.2% (active); in assay [5], 87% (active); in assay [6] it was 92.5% (active).
Take `COC(=O)CCC(NC(=O)OC(C)(C)C)C(=O)NC(Cc1ccc([N+](=O)[O-])cc1)C(=O)NC(CCC(=O)OC)C(=O)OC` (stereo not given) (Boc-Glu(OMe)-[Phe(4-NO2)]-Glu(OMe)-OMe; configuration not given here): the growth inhibition in assay [1] is 7.6%; in assay [2], -6.6%; in assay [3], 9.9%; in assay [4] it was 20.6%; in assay [5], 11.7%; in assay [6], -44.1%.
For `Cc1cccc2nnc(CCCc3nnc4cccc(C)n34)n12`, the growth inhibition in assay [1] was -0.85%; in assay [2], 1.85%; in assay [3] it was -22.1%; in assay [4] it was -34.4%; in assay [5], -8.8%; in assay [6] it was -6.3%.
Turning to `CCN(CC)CCOC(=O)c1ccc(Cl)c(Cl)c1`, the growth inhibition is 13.8% in assay [1]; -5.9% in assay [2]; 19.9% in assay [3]; -46.3% in assay [4]; -6.6% in assay [5]; -9.4% in assay [6].
As for `CC(C)=CCCC(C)(O)C1CC=C(C)CC1` (stereo not given), the growth inhibition in assay [1] is 0.5%; in assay [2] it was -18.8%; in assay [3], -2.6%; in assay [4] it was 3.05%; in assay [5] it was -13.9%; in assay [6] it was -7.65%.
`CC(C)c1ccccc1N1C(=O)CC(Sc2ccccc2N)C1=O` (stereo not given): the growth inhibition was -5.45% in assay [1]; -12.8% in assay [2]; -9.25% in assay [3]; -28.6% in assay [4]; 0.15% in assay [5]; 3.8% in assay [6].
